# High-throughput results deposited in PubChem BioAssay by National Center for Advancing Translational Sciences (NCATS).
# HepG2 viability: counter-screen for TGF-b inhibitors: cytotoxicity in HepG2 cells | HepG2 CAGA-GFP viability, ATP luminescence, 18 h | Potency, µM (doses to about 46.1 µM), for the others: at the highest dose activity change, negative = cytotoxicity, most hits filed as cytotoxic | hit rate 0.76% among 410,000 | AID 588856
#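 HepG2 CAGA-GFP cells (1000/well, DMEM with 1% FBS) received compound, then TGF-beta at 500 pg/mL final, and were incubated 18 hours at 37 degrees C. Viability was read by CellTiter-Glo luminescence. Media-only wells were set as complete cell-killing and DMSO as no toxicity.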
# TDP1 cell CPT: growth inhibition of DT40 Tdp1-/-;hTDP1 cells with camptothecin (screen for TDP1 inhibitors); chicken DT40 Tdp1-/-;hTDP1 cells + 20 nM CPT, ATP luminescence, 48 h; hit rate 12% among 420,000; Potency, µM (highest dose often 46.2 µM), inactives show top-dose activity change, negative = growth inhibition, hits mostly inhibitors; note: % is set by controls: 0 for no effect and ±100 for the full control effect; nearly all actives have a fitted effect of over 55% in size
#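 Cell growth measured by CellTiter-Glo luminescence after a minimum 48 h, 37 C compound exposure with 20 nM CPT in Tdp1-knockout DT40 cells stably expressing hTDP1, seeded 400/well; qHTS titration format.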
# TDP1 cell noCPT: qHTS for Inhibitors of human tyrosyl-DNA phosphodiesterase 1 (TDP1): qHTS in cells in absence of CPT. AID 686978, 2013. DT40 Tdp1-/- hTDP1 cells, no CPT, ATP luminescence, 48 h. hit rate 15% among 420,000. Potency, µM (series often up to 46.2 µM), for inactives: top-dose activity change, negative = growth inhibition, hits mostly inhibitors; note: % is set by controls: 0 for no effect and ±100 for the full control effect; nearly all actives have a fitted effect of over 55% in size
#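 Luminescent ATP content (CellTiter-Glo) served as the growth readout. Knockout chicken DT40 cells expressing human TDP1 were exposed to compounds without camptothecin for a minimum 48 hr at 37 °C.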
# ATXN viability: reduces viability in counter-screen for ATXN expression inhibitors; S2 cells (HEK-293 line with an ATXN2-luciferase reporter) viability, CellTiter-Fluor protease fluorescence, 24 h; Potency, µM (highest dose often 56.7 µM), most hits filed as cytotoxic; hit rate 0.49% among 400,000; AID 651635; note: nearly all actives have a fitted effect of over 40% in size
# ATXN2 expr inh: ATXN2 expression inhibition | hit rate 0.72% among 360,000 | HEK-293 ATXN2-luciferase reporter, luminescence, 24 h | AID 1745845 | Potency, µM (highest dose often 57 µM), for the others: at the highest dose activity change, negative = inhibition, hits mostly inhibitors; note: % is set by controls: 0 for no effect and ±100 for the full control effect; nearly all actives have a fitted effect of over 55% in size
#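 ATXN2-luciferase reporter cells (luciferase flanked by upstream and downstream ATXN2 gene portions) were treated 24 h at 37 °C with compounds at up to 57 uM. SteadyGlo luminescence gave expression; GF-AFC fluorescence gave viability.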
# TGFb inhibitor: blocks TGF-b signaling | HepG2 CAGA-GFP TGF-b/SMAD3 reporter, GFP fluorescence, 18 h; TGF-beta stimulated, 500 pg/mL final | Potency, µM (top dose mostly 46.1 µM), inactives show top-dose activity, negative = inhibition, most hits filed as inhibitors | hit rate 1.2% among 410,000 | AID 588855; note: % is set by controls: 0 for no effect and ±100 for the full control effect; nearly all actives have a fitted effect of over 65% in size
#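 Using HEPG2 CAGA-GFP reporter cells at 1000 cells/well, we pinned test compounds, stimulated with recombinant TGF-beta (500 pg/mL final) and measured total well GFP after 18 h.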
# Starred values were filed as active, the others as inactive; i = inactive; ? = inconclusive; . = no result given; ! = repeats disagree; [ ] = remark or other dose. Only some compounds are listed: those with a hit (about 17% of all), similar ones and a draw of the others. Calls come from the whole dose curve; as a rule, active = well fitted curve in the direction sought with a large enough effect; inconclusive = small, poorly fitted or top-dose-only effect, or another doubt; inactive = no such curve, though single readings can be large; an effect the other way counts as inactive or inconclusive. Potency is the fitted concentration of half-maximal effect.
SMILES,HepG2 viability,TDP1 cell CPT,TDP1 cell noCPT,ATXN viability,ATXN2 expr inh,TGFb inhibitor
CCCSC1=C(C#N)C(c2ccc(OC)cc2)C2=C(CC(C)(C)CC2=O)N1 (stereo unspecified),-30%,5.2µM*,4.1µM*,i,-22%,?
CCCCNc1c(-c2ccc(OC)c(SC(C)CC)c2)nc2ccc(C)cn12 (stereo unspecified),14µM*,18µM*,18µM*,11µM*,13µM*!,13µM*
CCOC(=O)c1nc(Nc2ccccc2OC)c2ccccc2n1,-18%,12µM*,2.6µM*,?,-20%,?
Clc1ccc2nc(-c3ccc(N4CCOCC4)cc3)c(Nc3ccccc3)n2c1,-38%,?,?,i,14%,9%
c1ccc(Cn2nnc3c(N4CCC5(CC4)OCCO5)ncnc32)cc1,-3%,-18%,?,i,22%,0%
COc1ccc(-c2noc(-c3ccccc3-c3ccccc3)n2)cc1OC,-1%,?,26µM*,i,14%,-7%
O=C(O)COc1ccccc1/C=C1\C(=O)Nc2ccc(Br)cc21,-4%,12%,5%,i,8%,-5%
Cc1ccccc1-n1ncc2c1CC(C)(C)CC2NC(=O)CCC1=NNC(=O)CC1 (stereo unspecified),10%,1%,3%,i,12%,6%
CCN(CC)S(=O)(=O)c1ccc2c(c1)c(=O)c(C(=O)N1CCN(c3ccccc3OC)CC1)cn2C,-4%,-1%,?,i,-9%,-37%
CC(=O)n1cc([C@@H]2C=C(C(=O)Nc3ccccc3)O[C@H](OCc3ccc(CO)cc3)C2)c2ccccc21,-20%,23µM*,13µM*,?,?,?
Cc1cc2c(c(=O)o1)C(Cc1ccccc1)C(C#N)=C(N)O2 (stereo unspecified),-4%,-1%,0%,i,3%,22%
CC1Cc2ccccc2N1S(=O)(=O)c1cccc2nsnc12 (stereo unspecified),0%,?,?,i,-1%,1%
O=C(COc1ccc(Br)cc1CNCCc1ccccc1)NCc1ccccc1,13µM*,12µM*,7.3µM*,?,?,?
O=C(/C=C/c1ccccc1[N+](=O)[O-])N1CCCCC1,-4%,?,16%,i,17%,5%
Cn1c2c(c(=O)n(C)c1=O)C(C(F)(F)F)(C(F)(F)F)N=C(c1ccccc1Cl)N2,-24%,23µM*,?,i,-11%,-19%
O=[N+]([O-])c1nccn1C1C=CC(O)C(CO)O1 (stereo unspecified),.,-7%,3%,.,.,.
N#CC(C#N)=C(Nc1ccc(F)cc1)SCc1cccc(Br)c1,-75%,2.9µM*,2.3µM*,?,?,1.6µM*
O=C(CCc1ccc(Oc2cc([N+](=O)[O-])cc([N+](=O)[O-])c2)cc1)N1CCCCCC1,-38%,18µM*,?,i,?,18µM*
COC(=O)c1cccc(S(=O)(=O)N2CCC(NC(=O)NC34CC5CC(CC(C5)C3)C4)CC2)c1,6%,23µM*,21µM*,i,2%,-29%
O=C(COC(=O)CCC(=O)c1cccs1)Nc1cc(S(=O)(=O)N2CCOCC2)ccc1Cl,10%,1%,11%,i,2%,17%
O=C(NN=Cc1c(O)ccc2ccccc12)c1ccc2c(c1)OCO2,-81%,5.8µM*,2.6µM*,i,3.2µM*,?
Cc1sc2nc(CSCC(=O)Nc3ccc(N4CCOCC4)cc3)[nH]c(=O)c2c1C,-22%,?,?,i,7%,1%
CCN(C(=O)c1ccc(Cl)cc1[N+](=O)[O-])c1ccccc1C,2%,16µM*,15µM*,i,-6%,5%
CC(C)=CCC1C(=O)N(c2ccccc2)N(c2ccccc2)C1=O,.,3.8µM*,3.8µM*,i,?,.
O=S(=O)(Nc1ccccc1Br)c1cccc2cccnc12,-2%,-2%,-22%,i,.,-10%
SMILES,HepG2 viability,TDP1 cell CPT,TDP1 cell noCPT,ATXN viability,ATXN2 expr inh,TGFb inhibitor
COc1ccc(OC)c(NC(=O)COc2coc(CN3CCc4ccccc43)cc2=O)c1,7%,?,16µM*,i,-8%,?
Cc1nn(-c2ccccc2)c(Cl)c1/C=N/NC(=O)c1cccc(S(=O)(=O)N2CCCC2)c1,-3%,-28%,10µM*,i,-17%,?
CCN(C[C@H]1N[C@@](CC)(C(=O)OC)[C@H]2C(=O)N(Cc3ccccc3)C(=O)[C@@H]12)C(=O)Nc1ccc(C)cc1,-25%,?,?,i,8%,-21%
CCOC(=O)c1c[nH]n(-c2ccccc2)c1=O,22%,2%,-28%,i,1%,3%
COc1ccc(CNC(=O)CC2C[C@H](C(=O)N3CCOCC3)[C@@]3(CCC4CCCC4)c4[nH]c5ccccc5c4CCN3C2=O)cc1OC (stereo partly specified),-14%,?,23µM*,?,?,?
COc1cc(C(=O)NCC(=O)N2CCN(S(=O)(=O)c3ccccc3C(F)(F)F)CC2)cc(OC)c1OC,7%,?,?,i,2%,-16%
CCNC(=O)c1cc2c(c(-c3cccc(-c4ccccc4F)c3)n1)[C@@H](CCO)N(C(=O)CC1CC1)C2,.,21µM*,?,?,-37%,.
CC(=O)N1CCC(N(Cc2ccco2)C(=O)Nc2cccc(C)c2)CC1,0%,1%,?,i,-1%,-28%
CCN1C(=O)[C@H]2[C@@H](c3ccc(C)cc3)N[C@]3(CCCN(Cc4ccc(Cl)cc4)C3=O)[C@H]2C1=O,-12%,?,21µM*,i,4%,2%
O=[N+]([O-])c1ncccc1OCc1ccc(Br)cc1F,-14%,4%,-6%,i,-3%,-18%
Cc1ccc2nc(/C(C#N)=C/c3cn[nH]c3-c3ccc(F)cc3)[nH]c2c1,-7%,?,18µM*,i,?,?
CCC(C(=O)Nc1ccc(C(=O)OC)cc1)n1nc(-c2ccc(C)cc2)c2c(c1=O)CCCC2 (stereo unspecified),-25%,?,?,i,-25%,?
CNc1ccc(/C=C\CCCO)cn1,-8%,4%,11%,i,11%,8%
COc1ccc(CCN(C)C(=O)c2cnn(-c3nccc(-c4ccc(C)o4)n3)c2C)cc1OC,.,5%[9.04 µM],-46%,i,.,.
CC(Sc1ccccc1)C(=O)NN=C1CCN(C)CC1 (stereo unspecified),4%,-5%,4%,i,-32%,-22%
Fc1ccc(Nc2nc(SCc3cccc(F)c3)nc3ccccc23)cc1,13µM*,15µM*,16µM*,.,.,?
CC(C)=CCOc1c2ccoc2cc2oc(=O)ccc12,-7%,-1%,-14%,i,-9%,10%
Cc1ccc(N=Cc2ccc[nH]2)c(O)c1,-12%,21µM*,?,i,22%,-19%
